# Measurements: PubChem BioAssay (Tox21)
# Inconclusive results are not listed. Where a call stands in place of a potency, no number is given. Unmarked numbers belong to inactive results. Activity calls are given as the source filed them. The call rests on the fitted dose curve; in most records, active means well fitted inhibition curve with a large enough effect in the signal ratio in the repeat runs (not every such curve was filed as active); inconclusive means weak or mixed curves; inactive means flat fitted curve, though single readings scatter; the % refers to the signal ratio.
# Target: Progesterone receptor (Homo sapiens) (UniProt P06401)
# Assay: qHTS assay to identify small molecule antagonists of the progesterone receptor (PR) signaling pathway (AID 1346795)
# Details: PR-UAS-bla HEK293T, beta-lactamase FRET ratio, 16 h; series mostly up to 92.4 µM
# Text: National Center for Advancing Translational Sciences [NCATS]
# NIH Chemical Genomics Center [NCGC]
# U.S. Environmental Protection Agency [EPA]
# National Institutes of Environmental Health Sciences [NIEHS]
# National Toxicology Program [NTP]
# U.S. Food and Drug Administration [FDA]
# Progesterone receptor (PR), a nuclear hormone receptor, plays an important role in development, metabolic homeostasis and reproduction. […] Endocrine disrupting chemicals (EDCs) and their interactions with steroid hormone receptors like PR causes disruption of normal endocrine function. To identify the compounds that inhibit PR signaling, a PR-UAS-bla GripTite cell line i.e. PR-UAS-bla HEK293T (Invitrogen, Carlsbad, CA, USA) containing a beta-lactamase reporter gene under the control of an Upstream Activator Sequence (UAS) was used to screen Tox21 10K compound library.
# Tox21 Assay Protocol Summary:
# PR-UAS-bla HEK293T cells were dispensed at 3,000 cells/4 uL of assay medium containing 2% charcoal stripped FBS per well into black wall/clear-bottom 1536-well plates using a Multidrop Combi (ThermoFisher Scientific, Waltham, MA) dispenser. After the assay plates were incubated at a 37C and 5% CO2 for 6 hr, 23 nL of compounds dissolved in DMSO, positive controls or DMSO only was transferred to the assay plate by a Pintool station (Kalypsys, San Diego, CA), followed by addition of 1 uL (1nM as final concentration) of Promegestone (R5020) in assay medium using a BioRAPTR FRD (Flying Reagent Dispenser, Aurora Discovery, San Diego, CA). The plates were incubated at 37C and 5% CO2 for 16 hr. Then 1 uL of LiveBLAzer B/G FRET substrate was added using a FRD. After the plates were incubated at room temperature for 2 hours, fluorescence intensity was measured by an Envision plate reader (PerkinElmer, Shelton, CT).
# Sequence of Progesterone receptor (Homo sapiens) (P06401 whole entry, looked up): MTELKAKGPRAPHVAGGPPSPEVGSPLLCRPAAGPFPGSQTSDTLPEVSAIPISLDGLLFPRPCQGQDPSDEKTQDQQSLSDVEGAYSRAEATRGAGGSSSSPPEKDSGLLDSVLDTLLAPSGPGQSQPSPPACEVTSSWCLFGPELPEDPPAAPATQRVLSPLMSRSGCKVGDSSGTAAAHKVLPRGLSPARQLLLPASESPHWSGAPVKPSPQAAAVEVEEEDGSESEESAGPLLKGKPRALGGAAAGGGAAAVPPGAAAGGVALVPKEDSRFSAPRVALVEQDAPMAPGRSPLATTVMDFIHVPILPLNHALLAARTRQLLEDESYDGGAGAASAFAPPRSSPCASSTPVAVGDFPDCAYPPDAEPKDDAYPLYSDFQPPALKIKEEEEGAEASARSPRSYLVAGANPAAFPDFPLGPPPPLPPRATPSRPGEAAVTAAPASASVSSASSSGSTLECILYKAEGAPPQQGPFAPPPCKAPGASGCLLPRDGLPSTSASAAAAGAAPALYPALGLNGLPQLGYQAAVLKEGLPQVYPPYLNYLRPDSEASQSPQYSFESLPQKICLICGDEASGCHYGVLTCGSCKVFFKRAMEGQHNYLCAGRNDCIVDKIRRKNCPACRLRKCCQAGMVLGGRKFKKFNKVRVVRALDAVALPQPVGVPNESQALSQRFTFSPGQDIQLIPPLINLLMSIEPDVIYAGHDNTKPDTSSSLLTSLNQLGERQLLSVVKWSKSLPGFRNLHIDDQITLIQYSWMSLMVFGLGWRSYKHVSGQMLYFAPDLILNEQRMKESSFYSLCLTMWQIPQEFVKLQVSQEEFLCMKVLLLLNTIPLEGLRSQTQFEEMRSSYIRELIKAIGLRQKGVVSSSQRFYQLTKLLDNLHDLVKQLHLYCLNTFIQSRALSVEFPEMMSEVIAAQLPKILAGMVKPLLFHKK
SMILES,Potency,"activity change, negative = inhibition"
C=C(C)C(=O)OCCCC,inactive,
CCCC(=O)CC,inactive,
Cc1ccc(S(=O)(=O)NC(=O)NN2CC3CCCC3C2)cc1 (stereo not given),inactive,
O=C(O)P(=O)(O)O,inactive,
CO/N=C(\C(=O)O)c1csc(NC(=O)CCl)n1,inactive,
C=CCCCCCCCCOC(C)=O,inactive,
CCCCN=C(N)N=C(N)N,inactive,
CCN1CCN(C(=O)N[C@@H](C(=O)N[C@@H]2C(=O)N3[C@@H]2SC(C)(C)[C@H]3C(=O)O)c2ccccc2)C(=O)C1=O,inactive,
CC(=O)Oc1ccc(C(C)=O)cc1,inactive,
CNCCc1ccccn1,inactive,
CC(=O)c1ccc(O)c(C(N)=O)c1,inactive,
CCc1ncc(C)[nH]1,inactive,
CCCCCCCCC1CO1 (stereo not given),inactive,
O=Cc1ccc(C(=O)O)cc1,inactive,
O=C1CCCc2c(O)cccc21,inactive,
CC(=O)c1c(C)cc(C(C)(C)C)cc1C,inactive,
Nc1cc(S(=O)(=O)O)ccc1O,inactive,
COC(=O)c1ccccc1Cl,inactive,
CCCCCCC(=O)c1ccccc1,inactive,
O=S(=O)(O)CC(O)CCl (stereo not given),inactive,

SMILES,Potency,"activity change, negative = inhibition"
CCCCN(CCCC)CCCCCCN(CCCC)CCCC,inactive,
COc1cc(NS(=O)(=O)c2ccc(N)cc2)ncn1,inactive,
C/C=C(\C)C=O,inactive,
CC(C)CC(O)Cc1ccccc1 (stereo not given),inactive,
Cc1ccc(O)c(C(=O)c2ccccc2)c1,inactive,
CC(=O)OC1CCC(C(C)(C)C)CC1 (stereo not given),inactive,
N[C@H]1C(O)O[C@H](CO)[C@@H](O)[C@@H]1O (stereo not given in full),inactive,
CCNC(=O)C(C)OC(=O)Nc1ccccc1 (stereo not given),inactive,
CN1CCN(C(=O)C2CCCCC2)CC1,inactive,
NC[C@H]1O[C@H](O[C@H]2[C@H](O)[C@@H](O[C@H]3O[C@H](CO)[C@@H](O)[C@H](N)[C@H]3O)[C@H](N)C[C@@H]2N)[C@H](N)[C@@H](O)[C@@H]1O,,11.8% [at 18.9 µM]
CCCCCCCOC(C)=O,inactive,
CC(C)(C)C(=O)CC(=O)C(C)(C)C,inactive,
CCCc1ccc(O)c(OC)c1,inactive,
CCCCNCC,inactive,
CCCCCCC(O)CO (stereo not given),inactive,
CCCCCCCCOCCC#N,inactive,
C=CCN(CC=C)CC=C,inactive,
COCCCOc1cc(C[C@@H](C[C@H](N)[C@@H](O)C[C@H](C(=O)NCC(C)(C)C(N)=O)C(C)C)C(C)C)ccc1OC,inactive,
NCC1CCC(C(=O)Oc2ccc(CCC(=O)O)cc2)CC1 (stereo not given),inactive,
CCCC(C)C(O)CC (stereo not given),inactive,
